Reference: PubChem BioAssay (NCATS)
Inconclusive results are not listed. Active and inactive are the calls of the source. The call rests on the fitted dose curve; in most records, active means well fitted curve in the direction sought with a large enough effect; inconclusive means small, poorly fitted or top-dose-only effect, or another doubt; inactive means no such curve, though single readings can be large; an effect the other way counts as inactive or inconclusive.

Legend:
[1] = qHTS of pediatric cancer cell lines to identify multiple opportunities for drug repurposing: Primary screen for TC32 cells (AID 1347089); further: nearly all actives have a fitted effect of over 60% in size; further: potency means the concentration at half of the fitted maximal effect
Procedure, shortened: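 Luminescent ATP read-out (CellTiter-Glo) of metabolically active TC32 cells after 48 h exposure. Concentration-response curves came from 11-point (MIPE, 0.78 nM–46 µM) or 8-point (NPC, 0.59 nM–46 µM) primary titrations; follow-up used 11 points.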

[2] = qHTS of pediatric cancer cell lines to identify multiple opportunities for drug repurposing: Primary screen for SJ-GBM2 cells (AID 1347091); further: potency means the concentration at half of the fitted maximal effect
Procedure, shortened: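 Eight- or eleven-point concentration series, 48 h treatment at 37 degrees C in growth media; readout CellTiter-Glo luminescence. Potency and efficacy were taken from the concentration-response curves.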

[3] = qHTS of pediatric cancer cell lines to identify multiple opportunities for drug repurposing: Primary screen for SK-N-MC cells (AID 1347093); further: potency means the concentration at half of the fitted maximal effect
Procedure, shortened: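 Metabolically active cells were quantified by ATP-dependent luminescence (CellTiter-Glo, 15 min at room temperature) following 48 h treatment. Cells had been plated at 500-1,000 per well and settled for 5 h beforehand.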

[4] = qHTS of pediatric cancer cell lines to identify multiple opportunities for drug repurposing: Primary screen for BT-37 cells (AID 1347094); further: potency means the concentration at half of the fitted maximal effect
Procedure, shortened: (§1)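 Cells plated at 500-1,000/well in growth medium, compounds added after 5 h. MIPE tested at 11 points (from 0.78 nM), NPC at 8 points (from 0.59 nM). CellTiter-Glo luminescence after 48 h; concentration-response curves from primary screen.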

[5] = qHTS of pediatric cancer cell lines to identify multiple opportunities for drug repurposing: Primary screen for NB-EBc1 cells (AID 1347095); further: potency means the concentration at half of the fitted maximal effect
Procedure, shortened: as §1

[6] = qHTS of pediatric cancer cell lines to identify multiple opportunities for drug repurposing: Primary screen for Saos-2 cells (AID 1347097); further: nearly all actives have a fitted effect of over 40% in size; further: potency means the concentration at half of the fitted maximal effect
Procedure, shortened: as §1

[7] = qHTS of pediatric cancer cell lines to identify multiple opportunities for drug repurposing: Primary screen for SK-N-SH cells (AID 1347098); further: nearly all actives have a fitted effect of over 65% in size; further: potency means the concentration at half of the fitted maximal effect
Procedure, shortened: (§2)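 Cells (500-1,000/well) rested 5 h, then received compounds for 48 h; metabolically active cells were measured by CellTiter-Glo luminescence. Final concentrations spanned up to 46 µM (MIPE, 11-point) or 0.59 nM-46 µM (NPC, 8-point) in primary screens, 11-point in follow-ups.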

[8] = qHTS of pediatric cancer cell lines to identify multiple opportunities for drug repurposing: Primary screen for NB1643 cells (AID 1347099); further: nearly all actives have a fitted effect of over 50% in size; further: potency means the concentration at half of the fitted maximal effect
Procedure, shortened: as §1

[9] = qHTS of pediatric cancer cell lines to identify multiple opportunities for drug repurposing: Primary screen for LAN-5 cells (AID 1347100); further: potency means the concentration at half of the fitted maximal effect
Procedure, shortened: (§3)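 Cells (500-1,000/well) in growth media were settled 5 h at 37 degrees C, then given compounds for 48 h. Viability was read as CellTiter-Glo luminescence. Primary runs used MIPE at 11 points (0.78 nM-46 µM) and NPC at 8 points (0.59 nM-46 µM); follow-ups used 11 points.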

[10] = qHTS of pediatric cancer cell lines to identify multiple opportunities for drug repurposing: Primary screen for BT-12 cells (AID 1347101); further: nearly all actives have a fitted effect of over 25% in size; further: potency means the concentration at half of the fitted maximal effect
Procedure, shortened: as §2

[11] = qHTS of pediatric cancer cell lines to identify multiple opportunities for drug repurposing: Primary screen for Rh18 cells (AID 1347102); further: nearly all actives have a fitted effect of over 65% in size; further: potency means the concentration at half of the fitted maximal effect
Procedure, shortened: as §3

[12] = qHTS of pediatric cancer cell lines to identify multiple opportunities for drug repurposing: Primary screen for OHS-50 cells (AID 1347103); further: nearly all actives have a fitted effect of over 40% in size; further: potency means the concentration at half of the fitted maximal effect
Procedure, shortened: as §2

[13] = qHTS of pediatric cancer cell lines to identify multiple opportunities for drug repurposing: Primary screen for RD cells (AID 1347104); further: nearly all actives have a fitted effect of over 55% in size; further: potency means the concentration at half of the fitted maximal effect
Procedure, shortened: as §1

[14] = qHTS of pediatric cancer cell lines to identify multiple opportunities for drug repurposing: Primary screen for MG 63 (6-TG R) cells (AID 1347105); further: nearly all actives have a fitted effect of over 50% in size; further: potency means the concentration at half of the fitted maximal effect
Procedure, shortened: as §1

[15] = qHTS of pediatric cancer cell lines to identify multiple opportunities for drug repurposing: Primary screen for A673 cells (AID 1347092); further: nearly all actives have a fitted effect of over 45% in size; further: potency means the concentration at half of the fitted maximal effect
Procedure, shortened: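 Cell viability of A673 measured by CellTiter-Glo ATP luminescence after 48 hours compound exposure. Dilution series spanned 0.78 nM to 46 µM (MIPE, 11-point) or 0.59 nM to 46 µM (NPC, 8-point); bortezomib 2.3 uM positive control.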

[16] = qHTS of pediatric cancer cell lines to identify multiple opportunities for drug repurposing: Primary screen for control Hh wild type fibroblast cells (AID 1347106);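 further: series mostly up to about 46 µM; a drop in luminescence marks cytotoxicity and a rise apparent proliferation; nearly all actives have a fitted effect of over 55% in size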
Procedure, shortened: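 Viability after 48 h compound treatment at 37C, 500-1,000 cells/well, read as ATP luminescence with CellTiter-Glo. Primary screens used 11-point (MIPE, 0.78 nM-46 µM) or 8-point (NPC, 0.59 nM-46 µM) final concentrations; follow-up screens used 11-point dilutions.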

[17] = qHTS of pediatric cancer cell lines to identify multiple opportunities for drug repurposing: Primary screen for U-2 OS cells (AID 1347096); further: nearly all actives have a fitted effect of over 50% in size
Procedure, shortened: as §3

Measured: Potency

CCS(=O)(=O)c1cccc(-c2cc(C(=O)NC3CCN(C)CC3)c(C)c3[nH]c4ncc(C)cc4c23)c1
active: [1] 415 nM | [2] 526 nM | [3] 187 nM | [4] 3060 nM | [5] 16600 nM | [6] 935 nM | [7] 6810 nM | [8] 526 nM | [9] 118 nM | [10] 6110 nM | [11] 1180 nM | [12] 769 nM | [13] 2640 nM | [14] 14800 nM

CCOC(=O)C1=C(C)NC2=C(C(=O)CC(C)(C)C2)C1c1ccc(-c2ccccc2)cc1 (configuration not stated)
active: [2] 4690 nM | [15] 3720 nM | [4] 3850 nM | [5] 5900 nM | [6] 3320 nM | [10] 24300 nM | [11] 16600 nM | [12] 19300 nM | [13] 16600 nM | [14] 14800 nM
inactive: [1]

CNC(=O)CN1CCC(Oc2cc3c(Nc4cccc(Cl)c4F)ncnc3cc2OC)CC1
inactive: [16]
active: [1] 930 nM | [2] 1 nM | [3] 5.3 nM | [4] 1 nM | [5] 6.6 nM | [6] 18.7 nM | [7] 60.7 nM | [9] 1 nM | [10] 1.4 nM | [12] 1 nM | [13] 2.6 nM

O=C(NC1CCNCC1)c1[nH]ncc1NC(=O)c1c(Cl)cccc1Cl
active: [1] 2340 nM | [2] 833 nM | [3] 526 nM | [4] 1370 nM | [5] 1870 nM | [6] 1660 nM | [7] 1710 nM | [10] 1930 nM | [12] 968 nM | [13] 332 nM | [14] 3720 nM

CC=C1NC(=O)[C@H]2CSSCCC=C[C@H](CC(=O)N[C@H](C(C)C)C(=O)N2)OC(=O)[C@H](C(C)C)NC1=O
active: [1] 58.7 nM | [2] 14.8 nM | [15] 11.8 nM | [3] 10.5 nM | [4] 10.9 nM | [5] 29.6 nM | [6] 11.8 nM | [7] 121 nM | [8] 9.3 nM | [9] 9.3 nM | [10] 12.2 nM | [11] 5.3 nM | [12] 19.3 nM | [13] 14.8 nM | [14] 11.8 nM

C[C@]12CC[C@H](O)CC1=CCC1C2CC[C@]2(C)C(n3cnc4ccccc43)=CCC12 (some centres not stated)
inactive: [1] | [17] | [10] | [13] | [14] | [16]
active: [2] 23500 nM | [15] 14800 nM

CC(C)c1noc(N2CCC(COc3ccc(-c4ccc(S(C)(=O)=O)cc4)nc3)CC2)n1
inactive: [1] | [2] | [3] | [5] | [17] | [7] | [8] | [9] | [11] | [14]
active: [12] 4320 nM

CC(C)(C)c1cc(NC(=O)Nc2ccc(-c3cn4c(n3)sc3cc(OCCN5CCOCC5)ccc34)cc2)no1
active: [2] 14800 nM | [3] 743 nM | [5] 16600 nM | [6] 18700 nM | [14] 23500 nM
inactive: [1] | [7] | [8] | [9] | [10] | [11] | [16]

COc1cc(C(=O)NS(=O)(=O)c2ccccc2C)ccc1Cc1cn(C)c2ccc(NC(=O)OC3CCCC3)cc12
inactive: [1] | [5] | [16]
active: [15] 14800 nM | [3] 8330 nM | [6] 20900 nM | [11] 26400 nM | [12] 21700 nM | [14] 29600 nM

CNC(=O)c1ccc(-c2cnc3ncc(Cc4ccc5ncccc5c4)n3n2)cc1F
inactive: [1] | [4] | [17] | [6] | [7] | [8] | [9] | [10] | [11] | [12] | [13]

O=C(NCCS(=O)(=O)c1ccc(C(F)(F)F)cn1)c1ccc(Cl)cc1
inactive: [1] | [15] | [4] | [5] | [17] | [6] | [8] | [9] | [10] | [12] | [13] | [14] | [16]
